# Only some compounds are listed: those with a hit (about 1% of all), similar ones and a draw of the others.
# Efflux pump mplx: antifungal efflux pump inhibition, Nile Red retention; inhibition, % at 10 µM; actives 0.44% (n = 330,000); S. cerevisiae Candida pump triplex;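 active = plate passing quality check with inhibition over a set limit, or well fluorescence over plate mean plus 4 SD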;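 also: Nile Red retained in pooled yeast measured as flow cytometry median fluorescence; higher means more Nile Red kept so more efflux inhibition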
# NPR2 activator: GC-B (human) receptor activation | P20594 | HEK293-GC-B cells, CNP EC30, cGMP TR-FRET; 0% at EC30 CNP, 100% saturating CNP | activation, % at 10 µM | actives 0.11% (n = 370,000) | AID 1920062;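 active = activation at 10 µM reaching about 35% in either raw or pattern-adjusted values, limit read from the data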
# TAG inh: inhibitors of triacylglycerol accumulation | inhibition, % at 12.5 µM | actives 0.66% (n = 230,000) | H9c2 cells, Nile Red lipid (TAG) fluorescence; cells loaded with 200 µM oleic acid;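 active = pattern-corrected inhibition of lipid staining of at least 50% with the nuclear-stain viability signal not falling by more than 50%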
# Bfl-1 A1 inh: inhibitors of the anti-apoptotic protein A1, read as caspase activation. MEF A1-2A-BIM cells, Caspase-Glo 3/7 luminescence, 3 h; percent of clofoctol response, vehicle zero. caspase activation, % (concentration not given with the values). actives 0.066% (n = 330,000);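 active = over half of replicate activation scores above 10%, or exactly half above 10 with the replicate mean above 10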
# HSV augment: increases HSV replication in cells. HSV replication augmentation in cells, fold increase. maximum fold increase. actives 0.005% (n = 220,000). AID 1956; in the data active = maximum fold increase above about 1.5; tested in PC3 cells
# NPR1 activator: GC-A (human) enzyme activation; HEK293 GC-A cells, cGMP TR-FRET, EC30 ANP; 0% at EC30 ANP, 100% saturating ANP; activation, % at 10 µM; actives 0.14% (n = 370,000); AID 1671463; in the data active = activation above about 40%
# H9c2 TAG conf: confirmation of triacylglycerol accumulation inhibitors; shares compounds with TAG inh; H9c2 lipid accumulation, Nile Red fluorescence; cells loaded with 200 µM oleic acid; inhibition, % at 12.5 µM; actives 71% (n = 990); AID 651629;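 active = mean inhibition across replicates of 40% or more; inactive = mean inhibition below 40%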
# Numbers stand for hits; i = inactive; nt = not tested or not shown.
SMILES,Efflux pump mplx,NPR2 activator,TAG inh,Bfl-1 A1 inh,HSV augment,NPR1 activator,H9c2 TAG conf
CCCCC(CC)C(=O)Nc1cc(C(=O)NCc2ccc(C)cc2)ccc1N1CCC2(CC1)CC(c1ccccc1)=NO2 (centres undefined),i,i,55.9,i,nt,i,54.8
COc1ccc(OC)c(NS(=O)(=O)c2ccc(N3CCCC3=O)cc2)c1,i,i,56.5,i,i,i,42.1
COc1ccc2cc3cc(C(=O)NCC4COc5ccccc5O4)oc3nc2c1 (centres undefined),i,i,57,i,nt,i,i
CC1(C)CCCN(Cc2c(O)ccc3c(=O)c(-c4nc5ccccc5s4)c(N)oc23)C1,i,i,55.4,i,i,i,67.8
Cc1ccc(S(=O)(=O)N2OC(c3ccccc3)C[C@H]2CC=C(c2ccccc2)c2ccccc2)cc1 (some centres undefined),nt,i,nt,nt,nt,i,nt
Cc1cccc(Cn2cc(COC(=O)N3CCCC3)nn2)c1,nt,i,nt,nt,nt,i,nt
CCc1nnc(NC(=O)c2cc3c(s2)CCCCC3)s1,i,i,50.0,i,i,i,i
Nc1ccc(C#Cc2ccccc2)cc1,i,i,nt,i,i,i,nt
COC(=O)[C@]12C[C@H](CC(=O)NCCC(C)C)C(=O)N(Cc3cccc4ccccc34)C1=C[C@H](COCc1ccccc1)O[C@@H]2C,nt,i,nt,nt,nt,i,nt
CCOC(=O)c1sc2nc(CSc3ccccc3)nc(NCCN(C)C)c2c1C,i,i,52.1,i,i,i,61.6
C#CCN(C[C@H]1[C@H](OC(=O)NCC2CCCCC2)[C@H](OC(=O)NCC2CCCCC2)C[C@@H](C(=O)OC)[C@H]1C(=O)OC)S(=O)(=O)c1ccc(C)cc1,nt,i,82,nt,nt,i,89
Cc1cccc(Nc2nc(NCc3ccco3)nc(N3CCOCC3)n2)c1,i,i,86.4,i,i,i,82.7
CSC1=C(C#N)C(c2ccccc2C)C(C#N)=C(N)N1 (centres undefined),i,i,55,i,i,i,i
Cc1csc(NC(=O)c2cc3c(s2)CCCCC3)n1,i,i,i,i,i,i,nt
COc1ccc(-c2noc(C3CCCN(C(=O)Nc4ccc(C)c(F)c4)C3)n2)cc1 (centres undefined),nt,i,nt,nt,nt,i,nt
O=C(Cn1ncc(Cl)c(Cl)c1=O)N1CCOCC1,i,i,nt,i,i,i,nt
Cc1noc(C)c1NC(=O)Nc1cccc2c1O[C@H](CN(C)C(=O)Nc1ccc(C(F)(F)F)cc1)[C@@H](C)CN([C@H](C)CO)C2=O,i,i,i,i,nt,i,nt
OC1CC2CCC(C1)N2CCCN1c2ccccc2Sc2ccc(Cl)cc21 (centres undefined),nt,i,103.7,nt,nt,i,78.6
CCOC(=O)CNC(=O)CSc1nc2ccccc2c(=O)n1-c1ccc(Cl)cc1,nt,i,nt,nt,nt,i,nt
CC(C)(C)OC(=O)N1CCN(c2ccc(NC(=O)Cn3nnc(-c4ccccc4)n3)cc2)CC1,i,i,61.6,i,i,i,i
CSc1ncnc2c1ncn2CCCNC1CCN(Cc2ccccc2)CC1,nt,i,i,nt,nt,i,nt
Nc1cc2c(cc1Br)[nH]c(=O)c1ccccc12,nt,i,77.0,nt,nt,i,62.3
CCOC(=O)c1ccc(NC(=O)Cn2nnc(-c3ccccc3)n2)cc1,i,i,i,i,i,i,nt
COc1ccc(NC(=O)N2CCC(N(C)CCC(C)C)CC2)cc1OC,nt,i,nt,nt,nt,i,nt
COc1cccc(CNC(=O)C2C3C=CC4(CN(Cc5ccccc5)C(=O)C24)O3)c1OC (centres undefined),nt,i,nt,nt,nt,i,nt
COc1cccc(-c2cc(C(=O)Nc3ccc(N(C)C(C)=O)cc3)c3cc(Br)ccc3n2)c1,i,i,50.3,i,nt,i,56.6

# High-throughput results from PubChem BioAssay.
